Screening data from PubChem BioAssay.
The full list was thinned out, with hits kept by preference.
Artemis inh – blocks endonuclease activity of human Artemis; recombinant Artemis, quenched FAM hairpin cleavage fluorescence; inhibition, % at 10 µM; actives 0.78% (n = 30,000);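 active = at 10 µM dose, at least 30% inhibition, measured as corrected fluorescence normalized to stimulator and neutral control wells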
Target sequence (Q96SD1 whole entry, looked up): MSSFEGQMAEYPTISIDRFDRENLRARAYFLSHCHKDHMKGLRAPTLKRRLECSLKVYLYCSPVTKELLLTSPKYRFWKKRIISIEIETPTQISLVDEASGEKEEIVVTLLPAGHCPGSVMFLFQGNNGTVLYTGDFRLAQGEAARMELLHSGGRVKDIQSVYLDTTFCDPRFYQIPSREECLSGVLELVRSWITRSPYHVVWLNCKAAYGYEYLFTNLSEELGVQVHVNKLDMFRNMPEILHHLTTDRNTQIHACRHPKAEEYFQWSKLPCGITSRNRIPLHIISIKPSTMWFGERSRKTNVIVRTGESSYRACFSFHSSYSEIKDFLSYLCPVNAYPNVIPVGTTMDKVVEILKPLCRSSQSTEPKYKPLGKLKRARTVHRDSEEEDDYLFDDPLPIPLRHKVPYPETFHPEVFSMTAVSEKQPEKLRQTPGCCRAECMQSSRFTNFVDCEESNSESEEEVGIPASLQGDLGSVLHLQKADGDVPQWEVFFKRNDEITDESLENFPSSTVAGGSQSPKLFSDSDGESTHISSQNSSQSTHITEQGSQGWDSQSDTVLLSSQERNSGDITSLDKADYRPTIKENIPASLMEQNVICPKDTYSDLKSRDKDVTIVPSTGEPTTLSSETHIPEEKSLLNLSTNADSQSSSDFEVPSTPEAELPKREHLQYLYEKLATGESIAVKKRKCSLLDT
* = called active by the depositor.

SMILES | Artemis inh
Cc1ccccc1C(O)(Cc1ccccc1)C1CN2CCC1CC2 (stereo unspecified) | 0
O=c1c2ccccc2nc(-c2cccs2)n1-c1ccccc1 | 3
Cc1cc(C)c(C2=NOC(O)(C(F)(F)F)C2)c(=O)[nH]1 (stereo unspecified) | -6
COCCCN1CCN(c2nnc3n2-c2sc(Br)cc2C(c2ccccc2Cl)=NC3)CC1 | 1
Cc1cc(NC(=O)COC(=O)c2c(C)nn(Cc3ccccc3Cl)c2C)no1 | 89*
CC(C)NC(C)C(=O)C12CC3CC(CC(C3)C1)C2 (stereo unspecified) | 3
O=C(COC(=O)Cc1ccccc1)Nc1ncc(Cl)cc1Cl | -13
CN1CCc2nc3ccc(F)cc3c(C(N)=O)c2C1 | -7
FC(F)(F)c1cccc(-n2nnnc2C2(N3CCOCC3)CCCCC2)c1 | 8
Cc1ccc(N2C(=O)/C(=C/N3CCN(C(=O)c4ccco4)CC3)C(=O)NC2=S)cc1C | 31*
CCOC(=O)c1c(-n2c(C)cc(/C=C3/C(=O)NC(=O)N(CC)C3=O)c2C)sc2c1CCCC2 | 35*
CCOC(=O)c1nc2ccccc2c(=O)n1-c1cccc(C)c1 | 10
NCC(CC(=O)O)c1ccc(Cl)cc1 (stereo unspecified) | -8
CC(=NCC1CCCO1)c1c(O)n(Cc2ccccc2)c(=O)[nH]c1=O (stereo unspecified) | -2
Clc1cccc(Cl)c1C1N2CCCN12 (stereo unspecified) | -2
